Screen size: about 48,000 compounds; about 13,000 (27%) showed an effect of 50% or more. Some of the results follow.

In the experiment the test system is Wolbachia pipientis. Put plainly: Anti-Wolbachia Cell-Based Screen. In kind it is functional. On the set-up: scale not given: in the data most compounds retested in dose-response had high values. The conditions noted are these: 5 µM.
Consider `COc1cccc(NC(=O)CC2Cn3ncnc3NC2=O)c1` (centres undefined), for which the “Percent Effect” value amounted to 110.1%.

On to `CCOc1ncnc2c1CCN(S(=O)(=O)c1ccccc1)CC2`, for which the “Percent Effect” value amounted to 89.01%. For the compound `Cc1nnsc1CNC(=O)Nc1cccc(N2CCN(C)C2=O)c1`, the “Percent Effect” value is listed as -31.37%. With `COCC(=O)N1CCC2(CC1)CC(COC)N(c1ncccn1)C2.O=C(O)C(F)(F)F` (centres undefined), the “Percent Effect” value is recorded as -2.409%.

Take `COc1ccc(CN2CCN(CC3CC3)[C@@H]3CS(=O)(=O)C[C@@H]32)cc1O`: the “Percent Effect” value amounted to 13.23%. As for `O=C1c2c(O)cc(O)cc2O[C@@H](c2ccc(O)cc2)[C@@H]1O`, the “Percent Effect” value is given as 0.6664%. On to `CC(=O)NCC(=O)N1CCc2c(CNc3ncccn3)cncc2C1.Cl`, for which the “Percent Effect” value is -3.566%. In the case of `CN(C)S(=O)(=O)c1ccc(-c2nc(C#N)c(NC3CC3)o2)o1` it was 107.9%; in that of `c1ccc(Cn2cccn2)c(CNCC2CNc3ccnn3C2)c1` (centres undefined), 2.44%.

Regarding `CN(C)C(=O)N1CC[C@@H](c2ccc3ccccc3c2)[C@H](O)C1`, the “Percent Effect” value is recorded as 2.148%.

`CCCS(=O)(=O)N1CCN(c2ccnc(N3CCCCC3)n2)CC1`: the “Percent Effect” value is listed as -4.762%.

On to `CS(=O)(=O)CC(=O)N1C[C@H]2CCC[C@@]2(COCc2ccncc2)C1.O=C(O)C(F)(F)F`, for which the “Percent Effect” value was 108.3%. With `N#CCCN(Cc1cccnc1)C(=O)c1ccc(-n2cnnn2)cc1`, the “Percent Effect” value was 12.89%. As for `Cc1nc(-c2ccc(C(=O)O)cc2)cc(C2CCN(C(C)C)C2)n1` (centres undefined), the “Percent Effect” value is -2.545%. With `CCn1nc(Br)nc1Sc1ccccc1NC(C)=O`, the “Percent Effect” value is listed as 119.4%. For `CO[C@H]1CN(C(=O)c2nc(-c3ccccc3)[nH]c2C)CC[C@H]1N`, the “Percent Effect” value stood at 99.21%. Regarding `O=C(c1nc(=O)[nH]c2ccccc12)N1CCCC(CC2CC2)(C(=O)O)C1` (centres undefined), the “Percent Effect” value turned out to be -2.768%. In the case of `Cc1nn(C)cc1-c1ccnc(N(C)Cc2ccc(F)cc2)n1` it was 21.27%; in that of `CN(C)c1nc2c(c(N3CCC4(CCCNC4=O)C3)n1)CCCC2` (centres undefined), 9.775%.

For `CC(C)=CCN1CC2(CCN(C(=O)CCn3ccnc3C)CC2)CC1=O`, the “Percent Effect” value worked out at 86.66%.

Turning to `CCN1C(=O)COC[C@@H]1[C@H](O)c1ccc(NC(=O)COC)cc1`, the “Percent Effect” value is -2.196%.

Regarding `c1cc2c(cc1CN1CCN(Cc3noc(C4CC4)n3)CC1)OCO2`, the “Percent Effect” value is on record as 111.2%.

Turning to `CC(=O)Nc1ccc(CN2CCOC2=O)cc1`, the “Percent Effect” value was found to be -1.092%. As to `Cc1ncccc1OC1(C(=O)NCCC2CCCN2C)CCNCC1` (centres undefined), the “Percent Effect” value is 17.07%.

Regarding `Cc1cccc(CN2CCC3(CCCN(C(=O)CN(C)C)C3)C2=O)n1` (centres undefined), the “Percent Effect” value is on record as 1.32%. As for `Cc1noc(C(C)C)c1C(=O)NCC(c1ccsc1)N(C)C` (centres undefined), the figure is -2.505%. `CCNC(=O)c1cnc(Cc2ccc(F)cc2)s1`: the “Percent Effect” value stood at -2.208%. Turning to `COCCC(=O)N1CC[C@H]2C(=O)N(c3ccsc3)CCO[C@H]2C1`, the “Percent Effect” value is given as -5.602%.

Regarding `CC(C)c1nsc(NC2CC(=O)N(C(C)(C)C)C2)n1` (centres undefined), the “Percent Effect” value is given as 1.592%. Regarding `Cc1cccc(CN2CCC(n3cc(CCO)nn3)CC2)c1C`, the “Percent Effect” value is 4.105%. Take `CCc1noc(CNc2cc(F)ccc2OCC2CCCO2)n1` (centres undefined): the “Percent Effect” value was -4.375%. As to `O=C(CCn1cccc1)NCc1ccc(CN2CCCCCC2)o1`, the “Percent Effect” value is 106.7%. As for `Cc1cnc(N(C)CCCc2cnn(C)c2)nc1N(C)C`, the figure is 116.9%.

With `NCCC(=O)N1CCC2(CC1)CN(C(=O)Cc1cccc(Cl)c1)CCO2`, the “Percent Effect” value worked out at 105.1%. Regarding `CN(Cc1ccsc1)C(=O)c1ccc(F)c(NS(C)(=O)=O)c1`, the “Percent Effect” value is on record as 0%.

Consider `O=C(O)c1cccc(C2CCCN(S(=O)(=O)N3CCOCC3)C2)c1` (centres undefined), for which the “Percent Effect” value worked out at 13.32%.

In the case of `Cc1cccc(OC2CCN(C(=O)NCc3cc[nH]n3)CC2)c1C`, the “Percent Effect” value is -1.831%. Turning to `CCn1c(SCC(N)=O)nnc1-c1csc2c1CCCC2`, the “Percent Effect” value was 115.1%. Regarding `O=C(c1ccc(=O)[nH]n1)N1CCCC(O)(CN2CCC(F)(F)CC2)CC1` (centres undefined), the “Percent Effect” value was 110.9%. On to `O=S(=O)(N1CCN(CC2CC2)CC1)N1CCCC1c1ccco1` (centres undefined), for which the “Percent Effect” value is 8.161%. Consider `COc1cc(C(=O)N(Cc2cnn(C)c2)C(C)C)ccc1OCC(N)=O`, for which the “Percent Effect” value is 4.705%. Turning to `Clc1ccc(NCc2nnc(C3CC3)o2)cc1Cl`, the “Percent Effect” value was -1.785%. As for `CC(=O)N1Cc2ccccc2CC2(CCCCN2C)C1` (centres undefined), the “Percent Effect” value amounted to 130.2%. As for `CC(C)Cc1noc(CN2CCOCC2)n1`, the figure is -2.166%; as for `O=C([C@H]1COC[C@H]2CN(Cc3ccco3)C[C@H]21)N1CCCO1`, -9.766%; as for `CCn1cnnc1C1CCN(C(=O)COc2ccc(Cl)cc2)CC1`, 6.006%. For the compound `O=C(NCCC1CCCCO1)c1cc(COc2ccccc2F)[nH]n1` (centres undefined), the “Percent Effect” value is listed as 0.1687%. `O=C(c1ncc[nH]1)N1CCC(Cn2cc(-c3cccc(Cl)c3)nn2)CC1`: the “Percent Effect” value is reported as -5.477%.

With `Cn1cnc2c1CCN(CCS(=O)(=O)c1ccccc1)C2`, the “Percent Effect” value was 2.795%.

Values taken from ChEMBL document CHEMBL3988442, “University of Dundee, Small-Polar-MMV Screening Library” (2021).
